Compound activity deposited in PubChem by several laboratories.
MEKK3 PB1 HTS – raises or lowers MEK5 binding to the human MEKK3 PB1 domain; bead-based flow cytometry, Alexa488-MEK5 binding to MEKK3; actives lie on both sides; 0 = blocked by unlabeled MEK5, 100 = vehicle; Q99759; AID 1529; binding response (% of control), % at 10 µM; 290,000 tested, 1.4% active;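 active = binding response more than 3 SD above or below the average of its plate-row segment, actives on both sides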;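 note: Alexa488 bead fluorescence after subtracting the streptavidin-only scavenger bead signal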
Target sequence (Q99759 whole entry, looked up, the tested form may be a part): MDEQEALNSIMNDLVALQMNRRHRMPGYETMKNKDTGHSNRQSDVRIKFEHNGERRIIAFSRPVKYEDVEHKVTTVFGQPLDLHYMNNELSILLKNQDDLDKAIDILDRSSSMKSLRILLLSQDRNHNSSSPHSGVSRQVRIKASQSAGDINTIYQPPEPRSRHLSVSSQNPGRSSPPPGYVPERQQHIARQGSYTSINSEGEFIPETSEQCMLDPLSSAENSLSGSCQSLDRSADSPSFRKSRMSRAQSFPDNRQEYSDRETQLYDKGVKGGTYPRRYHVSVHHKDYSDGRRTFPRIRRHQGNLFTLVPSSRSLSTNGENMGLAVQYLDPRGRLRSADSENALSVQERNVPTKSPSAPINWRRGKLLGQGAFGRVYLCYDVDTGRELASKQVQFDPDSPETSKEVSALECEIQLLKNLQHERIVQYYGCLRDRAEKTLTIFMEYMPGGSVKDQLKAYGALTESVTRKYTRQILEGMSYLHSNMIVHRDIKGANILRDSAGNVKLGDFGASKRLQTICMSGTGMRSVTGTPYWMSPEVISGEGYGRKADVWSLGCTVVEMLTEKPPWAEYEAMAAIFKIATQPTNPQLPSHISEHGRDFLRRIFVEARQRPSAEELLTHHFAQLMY
MEKK2mut PB1 HTS – signal of MEK5 binding to mutant human MEKK2 PB1 domain; bead flow cytometry, Alexa488-MEK5 binding to MEKK2 mutant; percent response, % at 10 µM; 290,000 tested, 0.35% active; AID 1530; in the data active = percent response above about 24%, passing the limit was not always enough
MEKK2 WT-MEK5 – raises or lowers MEK5 binding to wildtype human MEKK2 PB1 domain; Q9Y2U5; bead flow cytometry, Alexa488-MEK5 binding to MEKK2 WT; actives lie on both sides; binding response (% of control), % at 10 µM; 290,000 tested, 1.1% active; AID 1531; in the data active = binding response below about 67% or above about 130%
FID counter – displaces DNA intercalator in HCV helicase counter-screen; inhibition, % at 7.9 µM; DNA fluorescent intercalator displacement, fluorescence; 290,000 tested, 0.17% active; in the data active = inhibition above about 37%;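 note: higher means more ethidium bromide displaced from hairpin DNA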
dFosB act – activators of mouse delta FosB homodimer; purified delta FosB, TAMRA-CDK5 oligo fluorescence polarization; percent of positive-control signal above neutral wells; activation, % at 25 µM; 340,000 tested, 0.99% active; AID 493131;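 active = mean activation above about 17%, with every replicate also reaching it, limit read from the data, passing the limit was not always enough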
A number is an active result; – = inactive; · = no result given; [ ] = dose if it differs, or a comment. The list is not random: actives were taken first. Their share in the collection is about 2.9%.

SMILES | MEKK3 PB1 HTS | MEKK2mut PB1 HTS | MEKK2 WT-MEK5 | FID counter | dFosB act
C=CC[C@H]1CC(Cc2ccccc2)=C[C@H](CC=C)N1 | – | – | – | – | –
CCC1CCCCN1CCCNC(=O)Cn1cnc2sc(C)c(S(=O)(=O)N3CC(C)CC(C)C3)c2c1=O (stereo unspecified) | – | 26 | 135 | – | –
C=CC(=O)Nc1cccc(Oc2ccnc(Nc3ccc(N4CCN(C)CC4)cc3)n2)c1 | · | · | · | · | 66
COc1ccc(-c2csc(N(CCCN(C)C)C(=O)c3cccs3)n2)cc1 | – | – | – | – | –
CC1=CC(=C(C#N)C#N)C=C(C)N1CCN1CCNCC1 | – | – | – | – | 19
NC(=O)[C@@H]1CCCNc2c(I)cc([N+](=O)[O-])cc2C(=O)N[C@@H](CCCN=C(N)N)C(=O)N[C@@H](CCCN=C(N)N)C(=O)N1 | – | – | – | 47 | ·
Cc1ccc(NC(=S)N(CCCN2CCCC2)Cc2cccn2Cc2ccc(Cl)cc2)cc1Cl | – | – | 317 | – | 69
CN(C)CCCN(C(=O)c1ccc(Br)s1)c1nc2cc3c(cc2s1)OCCO3 | · | · | · | · | 24
Cc1ccc2c(c1)c(C)c(C)n2CC(O)CN1CCOCC1 (stereo unspecified) | – | – | -5.0[inhibitor] | – | –
Cc1cc(C)c(OCC(O)CN2CCN(c3ccccn3)CC2)c(C)c1 (stereo unspecified) | – | – | -8.0 | – | –
Cc1c(NC(=S)N2CCN(c3cccc(Cl)c3)CC2)c(=O)n(-c2ccccc2)n1C | – | – | – | – | –
CCOC(=O)N1CCC(NC(=O)C2=CCN(S(=O)(=O)c3ccccc3)CC2)CC1 | – | – | – | – | –
Cc1nnsc1S(=O)(=O)Cc1ccccc1C(F)(F)F | – | – | – | – | –
CCCCOC(=O)c1ccc(NC(=O)CN2C(=O)NC3(CCCCCC3)C2=O)cc1 | · | · | · | · | –
NC1=NC(c2cn(-c3ccccc3)nc2-c2cccs2)n2c(nc3ccccc32)N1 (stereo unspecified) | · | · | · | – | 37
CC1CCN(CCCNC(=O)c2cc3c(s2)-c2ccccc2OC3)CC1 | – | – | 134 | – | –
Cc1ccc(C(=O)N/C(=C\c2ccccc2)C(=O)NCc2cccnc2)cc1 | – | – | – | – | –
CCCCSc1nnc(CNC(=O)C23CC4CC(CC(C4)C2)C3)n1Cc1ccccc1 | – | – | – | – | –
COC(=O)c1c(NC(=S)NNC(=O)c2ccc(Cl)s2)sc(C(=O)N(C)C)c1C | – | – | – | – | –
COc1ccccc1C(=O)NCCC(=O)NCc1cccnc1 | · | · | · | · | –
Cc1ccc(Nc2nc3ccccc3n3cnnc23)cc1Cl | – | – | – | – | –
CCOc1ccc2[nH]c(=S)[nH]c2c1 | – | – | – | – | –
Cc1ccc(-n2ncc3c(=O)n(CC(=O)Nc4cccc(Cl)c4)cnc32)cc1C | – | – | – | – | 42
CCOc1cccc2cc(C(=O)N3CCc4ccccc43)c(=O)oc12 | – | – | 5.0 | – | –
COc1ccc(OC)c2nc3c(C(=O)NCCN(C)C)cccc3nc12 | · | · | · | · | 87
SMILES | MEKK3 PB1 HTS | MEKK2mut PB1 HTS | MEKK2 WT-MEK5 | FID counter | dFosB act
COc1cc(OC)c2c(-c3ccccc3)cc(=O)oc2c1C(CC(=O)N1CCN(c2ccccc2)CC1)c1ccc2c(c1)OCO2 (stereo unspecified) | 131 | – | 145 | · | ·
C=C(C)CN(CC)C(=O)CCc1nnc(CCCc2ccccc2)o1 | – | – | – | – | –
Cc1c(Br)c([N+](=O)[O-])nn1CC(=O)Nc1ccc(CC#N)cc1 | – | – | – | – | ·
O=C(CN1CCCCCC1)NC(c1ccccc1)c1ccccc1 | – | – | – | – | –
O=C1C2C3C=CC(O3)C2C(=O)N1CC(O)c1ccccc1 (stereo unspecified) | – | – | – | – | –
O=C(N/N=C/c1ccc2c(c1)OCO2)c1sc2cc(Cl)ccc2c1Cl | – | – | – | – | –
O=C(CN(Cc1ccc2c(c1)OCO2)C(=O)CSc1nc2ccccc2o1)NC1CCCCC1 | – | – | – | – | –
O=C(/C=C/c1ccc(F)cc1)Nc1cc(S(=O)(=O)N2CCOCC2)ccc1N1CCCC1 | – | – | – | – | –
CN(C)CCNS(=O)(=O)c1ccc(N2CCN(c3ccc(F)cc3)CC2)c([N+](=O)[O-])c1 | – | – | – | 38 | –
COc1ccc(C(=O)N2N=C(c3ccccc3)CC2(O)C(F)(F)F)cc1 (stereo unspecified) | – | – | – | – | –
COc1cc(/C=C2\SC(=S)N(C(Cc3ccccc3)C(=O)O)C2=O)ccc1O (stereo unspecified) | – | – | – | – | 18
COc1ccc(NC(=S)NC(NC(=O)/C=C/c2ccccc2)C(Cl)(Cl)Cl)cc1 (stereo unspecified) | – | – | – | – | –
